The whole screen tested about 4,800 compounds, of which about 410 (8.5%) showed an effect of 50% or more. Only a selection was taken, and strong results are over-represented in it overall.
tested on: Plasmodium falciparum; test: Confirmatory screen in NF54 pLDH assay, in single point, at 2uM, 72h; type: functional, Erythrocyte; details: timepoint 72 hour

| Compound | % Inhibition [%] |
| --- | --- |
| Cc1cc(N2CCN(c3ccccn3)CC2)n2cc(-c3ccccc3)nc2n1 | 14 |
| COc1cccc(C(=O)Nc2noc(-c3cccc(OC)c3)c2-c2ccc(Cl)cc2)c1 | -19 |
| CCNC(=O)NCCOC(=O)Cc1cc(Cl)cc2c1OCC2 | -1 |
| C[C@@H](N)C(=O)N1CCc2cc(-c3ccccc3)ccc21 | 11 |
| CC[C@](O)(C(=O)N(C)Cc1ncon1)c1cccc(Cl)c1 | -13 |
| CC(C)(C)c1noc(OCc2cccc(C#N)c2)n1 | 14 |
| Oc1ccccc1-c1cnc(C(F)(F)F)s1 | 90 |
| COc1ncnc2c1CN(C(=O)c1cc3c(s1)CC[C@H](C)C3)CC2 | 13 |
| Cn1c(CN2CCOC[C@@]23CCOC3)nnc1C1CC1 | 13 |
| CC1CN(CCCNC(=O)Cc2c[nH]c3ccc(F)cc23)CC(C)O1 (configuration not stated) | -4 |
| CC(C)Nc1nc2nonc2n2cnnc12 | 90 |
| CC1(C)CC(=O)C2(Cc3ccccc3N3CCN(Cc4ccccc4)C[C@H]32)C(=O)C1 | 12 |
| CC(=O)c1cccc(NC(=O)c2nonc2C)c1 | -11 |
| Cc1nn(C)c(NC(=O)c2ccc(C(C)(C)C)cc2)c1C1=CCCCC1 | -5 |
| Cc1c(Br)c(C)n(NC(=O)c2cnn(Cc3ccccc3)c2)c(=O)c1C#N | -15 |
| CN1c2cc(C(=O)N3CCN(c4ccccc4Cl)CC3)ccc2C(=O)N2CCCC[C@H]21 | 5 |
| O[C@@H](CNCc1ccsc1C(F)(F)F)c1cc(Cl)c2c(c1)OCCO2 | 29 |
| O=C1Nc2ccccc2[C@@]12Nc1ccccc1CO2 | 9 |
| O=C(Cc1c[nH]c2ccccc12)N1CCc2ccccc2C1 | -17 |
| C[C@]1(CCc2ccc(O)cc2)Nc2ccccc2-c2nc(=O)c(-c3ccc(F)cc3)nn21 | -12 |
| CC(C)(C)NC(=O)CNc1nnc(C2CC2)s1 | 12 |
| CN1CCC(N2CCN(Cc3ccc4cc(O)ccc4c3)CC2)CC1 | 92 |
| O=c1cc(N2CCN(C3CCCC3)CC2)cnn1Cc1ccccc1 | -19 |

| Compound | % Inhibition [%] |
| --- | --- |
| CCCN1C(=O)c2ccccc2N2C(=O)CC[C@@]12C(=O)Nc1ccc(OC)cc1 | 92 |
| CCOC(=O)c1ncn(C2CCCCC2)c1N | 10 |
| CC1(C)Oc2ccc(NC(=O)COc3ccccc3)cc2NC1=O | 12 |
| NC1(c2noc([C@@H]3CCCO3)n2)CCCCCC1 | 13 |
| Cc1ccc(-c2cc(O)cc(CC[C@H]3CCCCN3)c2)c(C)n1 | 66 |
| CC1=NN(S(=O)(=O)c2ccc(F)cc2)C(=O)c2ccccc2O1 | 5 |
| COc1cc(C=C(C(=O)Nc2ccccc2F)C(=O)Nc2ccccc2F)ccc1OCC(=O)Nc1cccc(C(F)(F)F)c1 | -18 |
| CN(C)c1cc(C(=O)N2CCOC3CCCCC32)ccn1 (configuration not stated) | 3 |
| COCc1c(C(=O)N2CCC[C@@H]2CCc2ncc(C)n2C(C)C)noc1C | 13 |
| Cc1ccnc2nc(C(=O)N(CC3CC3)CC(F)(F)F)nn12 | 10 |
| COc1ccc(-n2nc(C(=O)N3CCN(c4ncccn4)CC3)c(=O)cc2OC)cc1 | -29 |
| Cc1ccc(Oc2cc(C#N)c(C#N)cc2N2CCOCC2)cc1C | -9 |
| CCN1c2cc(C)ccc2-n2cccc2C12CCNCC2 | -7 |
| CCn1nc(-n2cnnc2)c(NS(=O)(=O)c2ccc(Br)cc2C)c1C | 12 |
| Cc1cccc(C)c1OCC(=O)Nc1ccc(-c2nc3cc4ccccc4cc3[nH]2)cc1 | 18 |
| Cc1ccc2nc(-c3cc4ccccc4o3)cn2c1 | 52 |
| O=C(NCCN1CCCC1)c1cc2n(n1)CCN(Cc1cccc(F)c1)C2=O | -27 |
| O=C(Nc1ccc(OC(F)F)cc1)c1cc(C2CC2)nc2c1c(C1CC1)nn2-c1ccccc1 | -5 |
| Cc1cc(=O)n2ncc(C(=O)Nc3ccc(F)cc3F)c2[nH]1 | 10 |
| C[C@@H]1CN(C(=O)NCCc2ccc(C(F)(F)F)cn2)C[C@H](C)O1 | 6 |
| Cc1ccnc(-c2noc(Cn3c(=O)c(C)cn(C)c3=O)n2)c1 | 4 |
| Cn1cc(-c2csc(NC(=O)c3ccc4[nH]cnc4c3)n2)cn1 | 7 |
| O=C(CC(F)(F)F)NCc1ccccn1 | -21 |

| Compound | % Inhibition [%] |
| --- | --- |
| COc1ccccc1N1CCN(CC(=O)Nc2c3c(nc4ccccc24)N(c2cccc(C)c2)CC3)CC1 | -24 |
| CCN(C[C@H]1CCCO1)C(=O)c1cnc(Cc2ccccc2)s1 | -15 |
| O=C(NC[C@H]1CCCO1)c1cc(C(=O)C2CC2)c[nH]1 | -8 |
| c1ccc(-c2cn[nH]c2N2CCNCC2)cc1 | -16 |
| O=S(=O)(C1CC1)N1CC[C@H](CO)C1 | 0 |
| CCNc1ccnc(NCc2nc(-c3cccc(F)c3)c(-c3ccccn3)[nH]2)n1 | 22 |
| CC(C)(C)OC(=O)Cn1cc(CO)nn1 | 10 |
| Cc1ccccc1Cn1cnc2c1c(=O)n(C1CCCCC1)c(=O)n2-c1ccccc1Cl | 82 |
| CCCn1c(C)cnc1C1CN(S(=O)(=O)c2cc(Cl)ccc2Cl)C1 | 6 |
| COCc1cc(C(=O)N[C@H](c2ccccc2)C2CCOCC2)no1 | 8 |
| CC(C)C(NC(=O)c1ccccc1F)C(=O)NC1CCC(N(C)C)C1 (configuration not stated) | -9 |
| Cc1cc(C(=O)N[C@@H](C)c2nnc3n2CCCCC3)c(C)s1 | 3 |
| Nc1c(-c2ccc(F)cc2)nsc1C(=O)NC1CCN(Cc2ccccc2)CC1 | 8 |
| CCCN1CCC(NCc2ccc(-c3cccc(Cl)c3Cl)o2)CC1 | 98 |
| Cc1cccc(Oc2cc(N)cc(Oc3cccc(C)c3)c2)c1 | 8 |
| COC(=O)c1cc(S(=O)(=O)NCCc2csc(C)n2)cc(F)c1F | -8 |
| Cc1cnc(CC[C@H]2CCCN2C(=O)CCn2ccnc2)n1C | 7 |
| Cc1ccccc1CNC(=O)[C@H]1CCCN(c2nc3ccccc3[nH]c2=O)C1 | 13 |
| CC1CCN(C(=O)NCC2CCC(F)(F)CC2)CC1n1ccnc1 (configuration not stated) | 12 |
| CCc1cccc(NC(=O)N2CCC3(CC2)C(=O)N(CC(=O)Nc2ccc(F)cc2)CN3c2ccccc2)c1 | 30 |
| CCOc1cc(CNCCCn2ccnc2)ccc1OCc1ccccc1 | 23 |

From ChEMBL document CHEMBL4888484, “Replenishing the malaria drug discovery pipeline: Screening and hit evaluation of the MMV Hit Generation Library 1 (HGL1) against asexual blood stage Plasmodium falciparum ,using a nano luciferase reporter read-out” (2022)
